The values below come from PubChem BioAssay.

Experiment [1] is described as follows: blockers of polyQ-driven CASP3 activation – cell-based (AID 1583). Particulars: polyglutamine-induced caspase-3 activation, cell assay; stronger effect = higher value;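 tested at 10 µM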.
Experiment [2] in a line: yeast 75Q aggregation reduction – 75Q-TubU reporter (AID 1593). Particulars: Yeast 75Q polyglutamine aggregation reporter.
The nature of experiment [3]: restoration of touch response, mutant HTT neurons – whole organism, C. elegans mechanosensory neurons, N-terminal huntingtin (AID 1599). Conditions: C. elegans polyQ-huntingtin mechanosensory neurons, stronger effect = higher value.
Experiment [4] can be described thus: blockers of cytochrome c efflux from mitochondria – biochemical, purified mitochondria (AID 1603).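 Also: mouse liver mitochondria challenged with calcium chloride; signal normalized to the plate average as 100%.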 Particulars: stronger effect = lower value.
Experiment [5] in a line: polyglutamine aggregate formation blockers (AID 1604). Conditions: polyglutamine-induced protein aggregation inhibition assay; stronger effect = higher value; tested at 2.5 µM.
Experiment [6] can be described thus: glutamate transport activators, MN-1 cells, MN-1 cell line (AID 1612).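 Also: tested at 1 µM final; 0% = mean of DMSO vehicle wells on each plate; positive means more glutamate uptake than control and negative means less.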 Particulars: MN-1 motor neuron cells, stronger effect = higher value.
Experiment [7] in a line: 75Q-TubH aggregate inhibition, S. cerevisiae, yeast (AID 1616). Conditions: S. cerevisiae 75Q-TubH polyglutamine aggregation suppression; stronger effect = higher value.
Experiment [8] can be described thus: P. berghei load reduction in hepatocytes – cell-based, HepG2, luciferase luminescence, HepG2 viability, primary screen (AID 624349; in the data active = parasite load remaining mostly below about 12%, no sharp cut-off; inactive = mostly above about 10%;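 also: 100% = mean of DMSO negative control wells on the same plate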). Conditions: P. berghei liver stage in HepG2, luciferase luminescence, concentration not given here; parasite load remaining: stronger effect = lower value; viability: measured here: HepG2 viability without parasites.
In experiment [9] the target is 6-phosphogluconate dehydrogenase, decarboxylating (Homo sapiens) (UniProt P52209). Put plainly: inhibition of human phosphogluconate dehydrogenase – biochemical, recombinant enzyme, NADPH absorbance, primary screen (AID 1159550). Particulars: recombinant 6PGD, NADPH absorbance 341 nm; at 10 µM; stronger effect = higher value.
Chain of 6-phosphogluconate dehydrogenase, decarboxylating (Homo sapiens) (P52209 whole entry, looked up): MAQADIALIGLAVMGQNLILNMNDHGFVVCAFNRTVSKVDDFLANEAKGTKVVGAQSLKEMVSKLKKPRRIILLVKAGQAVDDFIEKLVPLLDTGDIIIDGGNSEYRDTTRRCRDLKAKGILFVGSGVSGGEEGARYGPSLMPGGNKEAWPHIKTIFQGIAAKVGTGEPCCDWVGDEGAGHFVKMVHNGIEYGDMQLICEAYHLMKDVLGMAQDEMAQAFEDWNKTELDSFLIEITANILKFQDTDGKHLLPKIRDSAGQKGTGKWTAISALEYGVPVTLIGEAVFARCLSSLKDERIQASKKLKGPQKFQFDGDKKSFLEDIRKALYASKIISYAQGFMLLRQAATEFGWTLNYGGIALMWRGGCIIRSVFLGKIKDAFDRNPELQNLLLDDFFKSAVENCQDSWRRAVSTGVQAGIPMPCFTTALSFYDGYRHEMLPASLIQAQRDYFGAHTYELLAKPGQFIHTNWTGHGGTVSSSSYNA
Experiment [10] in a line: EMT-state selective cytotoxicity in co-culture – imaging, PC-3E GFP, TEM4-18 mCherry, primary screen (AID 1345086;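 active = compounds killing one labelled cell type while sparing the other, by normalised counts and ratio limits, not self-fluorescent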;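 as to all read-outs here: cells exposed to compound for 72 h before imaging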;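 as to red/green cell ratio (normalised): normalised mesenchymal count divided by normalised epithelial count so high means epithelial killing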). Conditions: PC-3E GFP / TEM4-18 mCherry co-culture, imaging cell counts, at 1 µM; for red/green cell ratio (normalised): actives lie on both sides, counts scaled to control wells, 1 = unselective.
Experiment [11] has as its target Mitogen-activated protein kinase 7 (Homo sapiens) (UniProt Q13164). The experiment is described as follows: Gal4-ERK5 driven luciferase induction – cell-based, HTS, primary screen (AID 1508626;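 active = luciferase signal above three times the same-plate solvent-only control wells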;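 also: luciferase driven by Gal4-ERK5 fusion binding five Gal4 sites before minimal TATA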). Particulars: HeLa Gal4-ERK5 transactivation, 18 h, at 5 µM, stronger effect = higher value.
A short description of experiment [12]: viability loss in pontine glioma line – cell-based, SU-DIPG-XVII, MIPE5.0, CellTiter-Glo, qHTS, dose response (AID 1347060; cut-off not given, nearly all actives have AC50 up to about 26 µM;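 as to AC50: cells exposed to compound for 48 hours before viability readout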). Particulars: CellTiter-Glo ATP luminescence. (In general: ATP-based viability assays read luminescence as a measure of living cells.)
The nature of experiment [13]: viability loss in pontine glioma line – cell-based, JHH-DIPG-1, MIPE4.0, CellTiter-Glo, qHTS, dose response (AID 1347062; cut-off not given, nearly all actives have AC50 up to about 27 µM;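 as to AC50: cells exposed to compound for two days before readout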). Particulars: JHH-DIPG-1 viability, CellTiter-Glo ATP luminescence.
A short description of experiment [14]: viability loss in pontine glioma line – cell-based, SU-DIPG-IV, MIPE4.0, CellTiter-Glo, qHTS, dose response (AID 1347063; cut-off not given, nearly all actives have AC50 up to about 30 µM;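 also: compound exposure lasted 48 hours before the viability readout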). Particulars: CellTiter-Glo ATP luminescence.
Experiment [15] can be described thus: JHH-DIPG-1 glioma cell viability, MIPE5.0 library, CellTiter-Glo luminescence, qHTS (AID 1347067; cut-off not given, nearly all actives have AC50 up to about 26 µM;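 also: cells exposed to compound for 48 hours before readout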). Conditions: JHH-DIPG-1 glioma viability, CellTiter-Glo ATP luminescence.
Experiment [16] can be described thus: viability loss with induced miR-34 in A549 – imaging, A549 dox-inducible miR-34, nuclei and caspase counts, primary screen (AID 1347080;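 active = compounds whose cell count with miR-34 switched on is under 0.7 times the count with it off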). Conditions: A549 miR-34 inducible, Hoechst nuclei count, 48 h.
Experiment [17] is described as follows: galactose survival enhancers in mitochondrial complex I cybrids – cell-based, galactose medium, ATP luminescence, primary screen (AID 1645843;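 active = z-score of at least 1.8 in each of two replicates, scored against plate mean and spread of sample wells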;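 also: positive z means more ATP and so rescue of galactose-driven cybrid death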). Particulars: complex I mutant cybrid cells, 72 h, stronger effect = higher value.
A short description of experiment [18]: MELAS cybrid and Rieske KO viability enhancers – cell-based, MELAS cybrids, Rieske KO mouse fibroblasts, CellTiter-Glo, primary screen (AID 1508586;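 active = mean z-score across replicates of 1.96 or higher in either the MELAS or the Rieske mutant cell line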;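 also: z relative to plate mean and SD of compound and empty wells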). Conditions: low glucose.
A short description of experiment [19]: viability loss in pontine glioma line – cell-based, SU-DIPG-XIII, MIPE4.0, CellTiter-Glo, qHTS, dose response (AID 1347061; cut-off not given, nearly all actives have AC50 up to about 37 µM;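 also: cells exposed to compound for 48 hours before readout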). Particulars: CellTiter-Glo ATP luminescence.
Where [20] appears, read: measured here: epithelial PC-3E GFP cell survival.
The mark [21] stands for this setting: measured here: mesenchymal TEM4-18 mCherry cell survival.
[22] abbreviates: stronger effect = lower value, cell number ratio, induced over uninduced.
Setting [23] is: measured here: relative caspase fold change +Dox/-Dox.
The mark [24] stands for this setting: measured here: total cells with miR-34 induction, stronger effect = lower value.
Setting [25] is: measured here: total cells without miR-34 induction.

Inconclusive results are not listed. For part of these data: Results with a measured potency or affinity are listed apart. Activity calls are given as the source filed them.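 The calls were made as follows, unless noted: active = at least 20% inhibition of 6-phosphogluconate dehydrogenase activity; inactive = the rest.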

Chain of Mitogen-activated protein kinase 7 (Homo sapiens) (Q13164 whole entry, looked up, the tested form may be a part): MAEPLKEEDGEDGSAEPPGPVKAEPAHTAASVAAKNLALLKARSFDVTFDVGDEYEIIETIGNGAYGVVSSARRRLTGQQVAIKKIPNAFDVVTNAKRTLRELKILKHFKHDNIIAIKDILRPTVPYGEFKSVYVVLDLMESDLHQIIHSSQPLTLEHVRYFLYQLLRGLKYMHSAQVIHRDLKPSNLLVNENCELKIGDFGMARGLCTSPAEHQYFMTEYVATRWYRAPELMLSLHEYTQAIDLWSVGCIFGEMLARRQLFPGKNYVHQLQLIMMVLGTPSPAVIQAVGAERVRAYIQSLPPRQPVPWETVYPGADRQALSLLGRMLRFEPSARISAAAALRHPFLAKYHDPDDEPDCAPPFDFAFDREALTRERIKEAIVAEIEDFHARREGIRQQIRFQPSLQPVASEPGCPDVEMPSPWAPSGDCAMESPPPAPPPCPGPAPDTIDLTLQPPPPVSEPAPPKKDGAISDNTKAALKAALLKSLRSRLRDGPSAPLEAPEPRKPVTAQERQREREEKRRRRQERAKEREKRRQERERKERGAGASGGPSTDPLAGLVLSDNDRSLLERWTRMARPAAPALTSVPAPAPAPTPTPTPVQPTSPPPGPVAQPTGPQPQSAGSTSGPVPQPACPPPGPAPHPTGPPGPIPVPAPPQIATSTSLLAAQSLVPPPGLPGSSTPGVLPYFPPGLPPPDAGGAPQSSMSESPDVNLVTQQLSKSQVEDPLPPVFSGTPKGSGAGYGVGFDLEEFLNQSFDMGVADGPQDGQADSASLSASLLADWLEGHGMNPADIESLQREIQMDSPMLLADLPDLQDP

For the compound `CC(=O)N[C@@H]1[C@@H](O)[C@H](O)[C@@H](CO)O[C@H]1O`, the inhibition (as a rule, the relative decrease from the control value, in per cent) was 0.38% in experiment [1] and -7.13% (inactive) in experiment [9]. The same compound returned a score in [2] of 1.2. In experiment [3], this compound gave a rescue above control of 2.33. Moreover, the cytochrome c release ratio in [4] worked out at 0.85. The compound also came in with an inhibition of aggregation in experiment [5] of 91.6%. Also, the glutamate uptake change in [6] is -1.05%. Also, in [7], the aggregation suppression score turned out to be 1.62. Moreover, in experiment [8], the parasite load remaining was 72.2% (inactive). The viability (in general, the share of living cells, or the viability signal relative to a control) in experiment [8] came to 78.3%. Also, the red/green cell ratio (normalised) in experiment [10] was 0.98 (inactive). Moreover, the normalised cell number amounted to 1 in [10] (setting [20]) and 0.98 in experiment [10] (setting [21]). Also, in [11], the luciferase signal is 64 AU (inactive).
In the case of `CC(C)=CCc1c2c(c3occ(-c4ccc(O)c(O)c4)c(=O)c3c1O)C=CC(C)(C)O2`, the inhibition in experiment [1] was -8.52%; in experiment [9], 10.7% (inactive). In addition, the score in experiment [2] was -0.59. Also, the rescue above control in experiment [3] was -11.4. Besides, the cytochrome c release ratio in experiment [4] is 1.28. The inhibition of aggregation in experiment [5] stood at 45.6%. Besides, in experiment [6], the glutamate uptake change was 0.58%. Also, the aggregation suppression score in experiment [7] is -1.07. For the same compound, in experiment [10], the red/green cell ratio (normalised) was 0.76 (inactive). Besides, the normalised cell number in experiment [10] (setting [20]) worked out at 1.03; in [10] (setting [21]), 0.78. The luciferase signal in experiment [11] was 108 AU (inactive).
Turning to `COc1cc([C@@H]2c3cc4c(cc3[C@H](O)[C@H]3COC(=O)[C@@H]23)OCO4)cc(OC)c1OC`, the inhibition in experiment [9] is 1.7% (inactive). The half-maximal activity concentration (AC50) (commonly the concentration at which the activity in the assay is half-maximal) was 525 nM (active) in experiment [12], 235 nM (active) in experiment [13], 37.2 nM (active) in [14] and 1050 nM (active) in [15]. For the same compound, the luciferase signal in experiment [11] is 76 AU (inactive).
In the case of `C=C1CC[C@@H]2[C@](C)(CO)[C@H](O)CC[C@@]2(C)[C@@H]1C/C=C1/C(=O)OC[C@H]1O`, the inhibition in [9] was -4.69% (inactive). Moreover, the half-maximal activity concentration (AC50) in experiment [12] is 16600 nM (active); in experiment [15], 14800 nM (active). Besides, the luciferase signal in experiment [11] is 176 AU (active).
Regarding `O=C(O)c1c2ccccc2cc2ccccc12`, the inhibition in experiment [1] is -6.04%; in [9], -1.37% (inactive). Also, the score in [2] is 0.43. The compound also returned a rescue above control in [3] of 12.4. In experiment [4], the cytochrome c release ratio was 0.85. This compound showed an inhibition of aggregation in [5] of 33.3%. In addition, the glutamate uptake change in [6] was 11%. Further, in experiment [7], the aggregation suppression score was found to be 0.249. Besides, the fold change in experiment [16] (setting [22]) was 0.92 (inactive); in [16] (setting [23]), 0.787. Further, the cell count in experiment [16] (setting [24]) was 9100; in [16] (setting [25]) it was 9890. For the same compound, the luciferase signal in experiment [11] was 56 AU (inactive). In experiment [17], the z-score was 0.475 (inactive).
Turning to `COc1ccc(-c2cc(=O)c3c(O)cc(O[C@@H]4O[C@H](CO[C@@H]5O[C@@H](C)[C@H](O)[C@@H](O)[C@H]5O)[C@@H](O)[C@H](O)[C@H]4O)cc3o2)cc1O`, the inhibition in [9] is 7.55% (inactive). Moreover, the compound was called inactive in [12], in [13], in experiment [14] and in [15]. The z-score was 0.526 (inactive) in experiment [18] (MELAS cybrid survival, CellTiter-Glo 48 h, stronger effect = higher value) and 0.0112 in [18] (Rieske KO mouse fibroblast survival, CellTiter-Glo 72 h). For the same compound, the luciferase signal in experiment [11] is 80 AU (inactive).
Regarding `CN[C@H](CC(C)C)C(=O)N[C@H]1C(=O)N[C@@H](CC(N)=O)C(=O)N[C@H]2C(=O)N[C@H]3C(=O)N[C@H](C(=O)N[C@H](C(=O)O)c4cc(O)cc(O)c4-c4cc3ccc4O)[C@H](O)c3ccc(c(Cl)c3)Oc3cc2cc(c3O[C@@H]2O[C@H](CO)[C@@H](O)[C@H](O)[C@H]2O[C@H]2C[C@](C)(N)[C@H](O)[C@H](C)O2)Oc2ccc(cc2Cl)[C@H]1O`, the parasite load remaining in experiment [8] is 70.2% (inactive). This compound also had a viability in experiment [8] of 74.3%. Besides, in experiment [9], the inhibition was 3.51% (inactive). Moreover, the compound was classed as inactive in experiment [12], in [19], in experiment [13], in experiment [14] and in experiment [15]. The fold change in experiment [16] (setting [22]) was 0.946 (inactive); in experiment [16] (setting [23]), 1.32. In addition, the values for the cell count in [16] (setting [24]) and in [16] (setting [25]) were 9810 and 10400, respectively. The luciferase signal in experiment [11] is 68 AU (inactive). In addition, the z-score in [17] is 0.26 (inactive).
As for `COc1cc2c(c(OC)c1OC)-c1ccc(OC)c(=O)cc1C(NC(C)=O)CC2` (stereo not drawn), in experiment [9], the inhibition is -26.1% (inactive). Moreover, the results for the fold change in experiment [16] (setting [22]) and in experiment [16] (setting [23]) were 0.969 (inactive) and 1.26, respectively. The cell count is 1510 in experiment [16] (setting [24]) and 1550 in experiment [16] (setting [25]). In addition, the z-score in experiment [17] was -0.44 (inactive).
